Compounds with a hit are over-represented: about 2.7% of the library has one in this group of screens.
IP6K1 inh – inhibitors of human IP6K1 | activity change, % (series mostly up to about 58 µM) | IP6K1 kinase, ADP-Glo luminescence, 2 h; stronger effect = lower value | actives 0.81% (n = 140,000) | Q92551; in the data active = activity change below about -25%; note: % is set by controls: 0 for no effect and ±100 for the full control effect
Target sequence (Q92551 whole entry, looked up): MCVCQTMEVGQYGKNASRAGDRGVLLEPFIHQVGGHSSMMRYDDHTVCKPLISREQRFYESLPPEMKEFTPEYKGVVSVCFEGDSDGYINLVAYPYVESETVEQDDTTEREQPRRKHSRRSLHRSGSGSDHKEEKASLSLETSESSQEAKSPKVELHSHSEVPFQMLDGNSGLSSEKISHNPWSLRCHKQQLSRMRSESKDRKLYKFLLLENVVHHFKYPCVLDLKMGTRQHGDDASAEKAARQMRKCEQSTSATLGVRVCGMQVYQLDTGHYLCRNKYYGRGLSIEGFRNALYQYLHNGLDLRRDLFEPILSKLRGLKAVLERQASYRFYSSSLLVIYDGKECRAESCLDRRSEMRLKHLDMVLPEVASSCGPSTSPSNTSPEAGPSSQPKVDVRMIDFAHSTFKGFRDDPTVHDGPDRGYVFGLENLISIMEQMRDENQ
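ADP-Glo luminescence measures ADP made by human IP6K1 during a 2 h RT reaction with ATP/IP6 (mix at 1.3 mM/130 uM); top library doses 57.5 and 19.1 uM final.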
KDM5B inh – inhibitors of human KDM5B histone demethylase. KDM5B demethylase, FDH-coupled NADH fluorescence (FDH is formaldehyde dehydrogenase). Potency, µM (titrated, usually from 57.7 µM), actives largely listed as inhibitors. actives 2.6% (n = 220,000); active = well fitted inhibition curve with a large enough effect; inconclusive = small, poorly fitted or top-dose-only effect; inactive = no such curve, though single readings can be large or run the other way; note: potency is the fitted concentration of half-maximal effect; 0% is about no effect; nearly all actives have a fitted effect of over 70% in size
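Measured: NADH fluorescence change, 30 min, RT. System: KDM5BΔAP 200 nM final, H3K4me3 peptide, α-KG, Fe(II), ascorbate, NAD⁺ plus FDH, pH 7.5 HEPES. Compounds: titrated, 10 min pre-incubation with enzyme.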
An asterisk follows results filed as active; i = inactive; ? = inconclusive; nt = not tested or not shown.

SMILES	IP6K1 inh	KDM5B inh
CC(C)c1ccc(CN2CCCC(O)(CN3CCSCC3)C2=O)cc1 (stereo unspecified)	-3	i
Cc1cc(C(=O)NCC(=O)N2CCCCCNC(=O)CC2c2ccccc2)n(C)n1 (stereo unspecified)	-4	i
Fc1ccc(NC(=S)NCCc2ccccn2)cc1Cl	nt	i
O=C(Cc1ccc(Cl)cc1)N1CCCN(c2cc(-c3ccccc3)[nH]n2)CC1	14	?
COc1ccc(C)cc1NC(=O)N1CCCC2(C1)Nc1cccnc1NC2=NC1CCCC1 (stereo unspecified)	4	28µM*
COc1ccc(CCC(=O)N[C@@H]2CN(c3ncccn3)C[C@H]2CN(C)C)cc1	-1	22µM*
COc1ccc(N2C(=O)C3(CCCCC3)C2C(=O)NCCN2CCc3ccccc3C2)cc1 (stereo unspecified)	-13	25µM*
CNC(=O)c1cc(-c2ccccc2F)cc2c1OCCN2Cc1cccnc1	-6	40µM*
c1ccc2c(-c3csc(NC4CC4)n3)c[nH]c2c1	nt	i
CN(Cc1cc(C2CC2)n[nH]1)c1nccc(-c2cccnc2)n1	29	22µM*
O=C(Nc1ccc(F)cc1)c1cc2cccnn2n1	4	?
COc1ccc(-c2nc3cnccn3c2NCCC(=O)Nc2ccc(C)cc2C)cc1	1	25µM*
COC(=O)[C@@H]1Cc2c([nH]c3ccccc23)[C@H]2C[C@@H](NCCO)C[C@@H](c3ccccc3F)N21	-7	28µM*
CC(C)(C)CN1CCOC[C@H]1c1ncc(-c2ccc(Cl)s2)[nH]1	5	?
CN(C)Cc1ccc(-c2cc3c(ccn3Cc3ccncc3)c(N3CCOCC3)n2)cc1	-12	40µM*
O=C(Nc1ccc2oc(-c3ccccc3)nc2c1)C1CCN(c2cnn(Cc3ccccc3)c(=O)c2)C1 (stereo unspecified)	13	18µM*
CC(C)CN1CCC[C@H]1c1nc(-c2ccnc(NS(C)(=O)=O)c2)no1	3	35µM*
Cc1nn(-c2ccccc2)c2c1C(C1CC1)N(C1CCN(C(=O)c3ccccc3Cl)C1)C2=O (stereo unspecified)	-3	nt
CC(C)Nc1nc(N)c(C(=O)c2ccccc2)s1	nt	i
CN1C(=O)C(c2ccccc2)CC12CCN(C(=O)C1CCC1)CC2 (stereo unspecified)	-5	i
O=C(N[C@H](CO)Cc1ccccc1)c1nc(-c2cccc3[nH]ccc23)no1	nt	i
Cc1ccc(-c2c(C(=O)NCC(C)C)nc3sccn23)cc1	12	nt
CCCc1noc(-c2cccn3c(CNC(=O)C4CCCC4)nnc23)n1	8	28µM*
COc1ccc(-c2nc3c(c(=O)[nH]2)CCN(S(=O)(=O)c2cccs2)C3)cc1	29	20µM*
Cc1nnc2ccc(N3CCCN([S+](=O)([O-])c4cccs4)CC3)nn12	-10	nt
SMILES	IP6K1 inh	KDM5B inh
O=C(NCc1ccc(Cl)cc1)c1ccnc2[nH]ccc12	4	28µM*
COc1ccc(NC(=O)c2cc3c(N4CCSCC4)nc(C)cn3n2)c(OC)c1	2	?
COc1ccccc1C(=O)NC1CCN(c2cc(C(F)(F)F)nc(C)n2)CC1	0	i
COc1cc(Cl)c(C)cc1NC(=O)Cn1ncc2c3ccccc3n(Cc3ccccc3)c2c1=O	7	i
CCCCC1(C)NC(=O)N(c2ccc(Br)cc2)N1 (stereo unspecified)	nt	i
CN(C)C[C@@H]1CN(Cc2cccnc2)C[C@H]1NC(=O)c1ccccc1Cl	22	i
CCOc1ccccc1CN1CCC2(CCN([S+](=O)([O-])c3ccc(C)cc3)CC2)Oc2ccccc21	33	?
COc1ccc(-c2nc(C)nc3c2CN(C(=O)Cc2ccccn2)CC3)cc1	-2	nt
CCc1ccc(CN2CC3ON=C(C(=O)O)C3C2)cc1 (stereo unspecified)	-2	112µM*
COc1ccc(C(=O)N2CCC[C@H]2c2nc(-c3ccc(OC)c(OC)c3)no2)cc1OC	-2	i
C#CCNC(=O)c1cc(-c2ccc(OC)cc2)nc2c1cnn2C	-10	nt
CC(=O)N1C[C@@H]2CCCN3CCC[C@@H]([C@H]23)[C@H]1CCCC(=O)NCCN1CCCCC1	-7	22µM*
CN(C)C(=O)c1ccc2cc[nH]c2n1	-3	126µM*
Cc1noc(C)c1CCCNC(=O)c1ccc(N2CCN(CC3CC3)CC2)nc1	6	28µM*
CNCc1cc(Br)c(OCc2ccccc2)c(OC)c1	nt	i
COc1ccc(NC(=O)c2ccc3c(c2)NC(C)(COc2ccccc2)CO3)cc1OC (stereo unspecified)	7	32µM*
COc1cc(CC(=O)NC2CCCC2)cc(OC)c1OC	nt	i
Cc1noc2c(NCC3CCOCC3)cc(-c3ccc(F)cc3)nc12	-16	?
O=C(O)C1CNCCN(C(=O)c2nc3ccc(F)cc3[nH]2)C1 (stereo unspecified)	-2	i
CC1(C(=O)NCc2cnccn2)CCCc2cnc(NCc3ccccc3)nc21 (stereo unspecified)	-2	i
O=C(Nc1cc(F)cc(F)c1)N1CCCC2(C1)Nc1cccnc1NC2=NC1CCCC1 (stereo unspecified)	0	14µM*
CN1CCCCCC(O)c2cc(C(=O)Nc3cccc(OC(F)(F)F)c3)ccc21 (stereo unspecified)	5	?
O=C(NCc1cccs1)c1nc2sccn2c1-c1cccc(C(F)(F)F)c1	14	nt
CCOc1ccc(N/C=C/C(=O)c2ccc(C)cc2)cc1	nt	i
NC(=O)NCC(=O)N1CCc2onc(-c3cccc4ccccc34)c2C1	7	?
SMILES	IP6K1 inh	KDM5B inh
COc1ccc(Nc2ccnc(N3CCCC(C(=O)NCc4cccc(OC)c4)C3)n2)cc1 (stereo unspecified)	-4	nt
COc1ccc(OC2CCN(C3CCCC3)CC2)c(C(=O)NCCCN2CCCC2=O)c1	21	32µM*
CC(NC(=O)c1ccc(C(C)(C)C)cc1)C1CC1 (stereo unspecified)	nt	i
Cc1nc2ncnn2c(C)c1CCC(=O)Nc1cccc(S(=O)(=O)N2CCOCC2)c1	nt	i
Cc1nnn2c(C(=O)Nc3ccc(F)cc3)cccc12	10	?
CCOC(=O)N1CCN(Cc2nc3cc(NC(=O)c4ccccc4OC)ccc3n2C(C)C)CC1	-57*	?
COc1ccc(CN2CCNc3cc(-c4ccnc(C)c4)ncc3C2)cc1	-8	i
CCC(=O)c1cc(Br)c(OC)cc1OC	nt	i
COc1ccc(-c2ccc3nnc(CNC(=O)c4ccco4)n3n2)cc1	6	32µM*
Cc1cn2nc(C(=O)NCc3ccccc3C)cc2c(=O)[nH]1	11	i
Cc1n[nH]c(C)c1/C=C/C(=O)c1ccc(Br)cc1	nt	i
CN(Cc1cc(C2CC2)n[nH]1)c1cc(C2CC(N)C2)nc(N)n1 (stereo unspecified)	9	?
Cc1nn(-c2ccccc2)c2c1C(C1CC1)N(C1CCN([S+](=O)([O-])c3cccs3)C1)C2=O (stereo unspecified)	-2	nt
CN1CCNc2cc(-c3ccc(N4CCOCC4)cc3)ncc2C1	-13	28µM*
O=C(COC(=O)c1nc(-c2ccccc2)n(-c2ccccc2)n1)Nc1ccc(Cl)cc1	nt	i

Screening results deposited in PubChem by National Center for Advancing Translational Sciences (NCATS).
